These results are taken from paper PMC7156710, “The Sox2 transcription factor binds RNA”.

Holding throughout (assay): fluorescence anisotropy; 10 mM Tris-HEPES pH 7.5, 8% Ficoll, 0.05% NP-40, 135 mM KCl, 15 mM NaCl, 1 mM DTT, 0.1 mg/mL BSA; 2 nM DNA or 3 nM RNA; low values mean tight binding
Settings in all cases: protein: recombinant; tags: N-terminal His6 and thrombin site, not removed; label: 3' fluorescein; hairpin; structured_RNA

The target of assay [1] is Sox2-HMG (His6 retained) E78A (Homo sapiens, UniProt P48431 38-121, E78A). The procedure, abridged: (§1)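 Dissociation constants, fit in Kaleidagraph, are reported relative to wild type as a mutant-to-wild-type ratio. They come from polarization readings on a CLARIOstar after alanine-substituted Sox2-HMG domains, made by site-directed mutagenesis and Ni-NTA purified with the His6 tag retained, were titrated against 2 nM fluorescein-labeled DNA or 3 nM fluorescein-labeled RNA. Binding took place in Tris-HEPES pH 7.5 buffer for at least 1 h, and titrations were done in triplicate with three reads each.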

Assay [2] addresses Sox2-HMG (His6 retained) S72A (Homo sapiens, UniProt P48431 38-121, S72A). The procedure, abridged: as §1
In assay [3] the target is Sox2-HMG (His6 retained) E104A (Homo sapiens, UniProt P48431 38-121, E104A). The procedure, abridged: as §1
Assay [4] concerns the target Sox2-HMG (His6 retained) K58A (Homo sapiens, UniProt P48431 38-121, K58A). The procedure, abridged:
as §1

Assay [5] has as its target Sox2-HMG (His6 retained) H67A (Homo sapiens, UniProt P48431 38-121, H67A). The procedure, abridged: as §1
In assay [6] the target is Sox2-HMG (His6 retained) K42A (Homo sapiens, UniProt P48431 38-121, K42A). The procedure, abridged: as §1
For assay [7], the target named is Sox2-HMG (His6 retained) M45A (Homo sapiens, UniProt P48431 38-121, M45A). The procedure, abridged:
as §1

Assay [8] has as its target Sox2-HMG (His6 retained) N63A (Homo sapiens, UniProt P48431 38-121, N63A). The procedure, abridged: as §1
Assay [9] deals with Sox2-HMG (His6 retained) K115A (Homo sapiens, UniProt P48431 38-121, K115A). The procedure, abridged:
as §1

The target in assay [10] is Sox2-HMG (His6 retained) E70A (Homo sapiens, UniProt P48431 38-121, E70A). The procedure, abridged:
as §1

Assay [11] has as its target Sox2-HMG (His6 retained) K87A (Homo sapiens, UniProt P48431 38-121, K87A). The procedure, abridged:
as §1

For assay [12], the target named is Sox2-HMG (His6 retained) W79A (Homo sapiens, UniProt P48431 38-121, W79A). The procedure, abridged: as §1
In assay [13] the target is Sox2-HMG (His6 retained) E62A (Homo sapiens, UniProt P48431 38-121, E62A). The procedure, abridged: as §1
In assay [14] the target is Sox2-HMG (His6 retained) R114A (Homo sapiens, UniProt P48431 38-121, R114A). The procedure, abridged: as §1
The target in assay [15] is Sox2-HMG (His6 retained) S69A (Homo sapiens, UniProt P48431 38-121, S69A). The procedure, abridged: as §1
The target of assay [16] is Sox2-HMG (His6 retained) R96A (Homo sapiens, UniProt P48431 38-121, R96A). The procedure, abridged:
as §1

Assay [17] addresses Sox2-HMG (His6 retained) R40A (Homo sapiens, UniProt P48431 38-121, R40A). The procedure, abridged: as §1
Assay [18] deals with Sox2-HMG (His6 retained) W51A (Homo sapiens, UniProt P48431 38-121, W51A). The procedure, abridged: as §1
The target of assay [19] is Sox2-HMG (His6 retained) S83A (Homo sapiens, UniProt P48431 38-121, S83A). The procedure, abridged:
as §1

For assay [20], the target named is Sox2-HMG (His6 retained) R111A (Homo sapiens, UniProt P48431 38-121, R111A). The procedure, abridged: as §1
Assay [21] concerns the target Sox2-HMG (His6 retained) E84A (Homo sapiens, UniProt P48431 38-121, E84A). The procedure, abridged:
as §1

Assay [22] addresses Sox2-HMG (His6 retained) K95A (Homo sapiens, UniProt P48431 38-121, K95A). The procedure, abridged: as §1
Assay [23] concerns the target Sox2-HMG (His6 retained) F48A (Homo sapiens, UniProt P48431 38-121, F48A). The procedure, abridged:
as §1

Assay [24] concerns the target Sox2-HMG (His6 retained) R74A (Homo sapiens, UniProt P48431 38-121, R74A). The procedure, abridged: as §1

Sox2-HMG (His6 retained) S72A, sequence (P48431 other isoform, or with tags, fused parts or gaps S72A | S72A S72A): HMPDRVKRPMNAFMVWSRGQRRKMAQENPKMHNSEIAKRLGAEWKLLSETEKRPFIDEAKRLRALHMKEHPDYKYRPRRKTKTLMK
Sox2-HMG (His6 retained) M45A, sequence (P48431 other isoform, or with tags, fused parts or gaps M45A | M45A M45A): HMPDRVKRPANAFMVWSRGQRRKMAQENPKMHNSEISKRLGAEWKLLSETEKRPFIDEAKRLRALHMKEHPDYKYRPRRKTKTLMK
Sox2-HMG (His6 retained) R74A, sequence (P48431 other isoform, or with tags, fused parts or gaps R74A | R74A R74A): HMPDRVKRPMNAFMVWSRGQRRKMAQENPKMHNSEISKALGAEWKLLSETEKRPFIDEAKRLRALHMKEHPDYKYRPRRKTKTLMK
Sox2-HMG (His6 retained) K58A, sequence (P48431 other isoform, or with tags, fused parts or gaps K58A | K58A K58A): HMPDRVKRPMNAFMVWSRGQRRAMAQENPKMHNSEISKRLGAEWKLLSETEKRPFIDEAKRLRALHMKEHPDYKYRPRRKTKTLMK
Sox2-HMG (His6 retained) K95A, sequence (P48431 other isoform, or with tags, fused parts or gaps K95A | K95A K95A): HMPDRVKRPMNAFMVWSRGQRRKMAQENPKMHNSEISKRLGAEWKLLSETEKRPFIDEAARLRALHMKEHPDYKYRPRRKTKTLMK
Sox2-HMG (His6 retained) E70A, sequence (P48431 other isoform, or with tags, fused parts or gaps E70A | E70A E70A): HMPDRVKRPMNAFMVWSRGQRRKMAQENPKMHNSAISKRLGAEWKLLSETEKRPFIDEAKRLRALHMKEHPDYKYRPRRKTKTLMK
Sox2-HMG (His6 retained) E104A, sequence (P48431 other isoform, or with tags, fused parts or gaps E104A | E104A E104A): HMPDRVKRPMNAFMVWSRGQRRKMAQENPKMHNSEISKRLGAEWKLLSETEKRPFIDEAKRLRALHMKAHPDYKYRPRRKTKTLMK
Sox2-HMG (His6 retained) F48A, sequence (P48431 other isoform, or with tags, fused parts or gaps F48A | F48A F48A): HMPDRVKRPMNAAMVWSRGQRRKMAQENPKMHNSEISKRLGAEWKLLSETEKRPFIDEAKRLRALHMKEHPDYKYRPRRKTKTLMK
Sox2-HMG (His6 retained) W79A, sequence (P48431 other isoform, or with tags, fused parts or gaps W79A | W79A W79A): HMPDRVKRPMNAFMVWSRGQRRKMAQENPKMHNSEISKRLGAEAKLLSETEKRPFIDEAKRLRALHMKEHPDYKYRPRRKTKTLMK
Sox2-HMG (His6 retained) K42A, sequence (P48431 other isoform, or with tags, fused parts or gaps K42A | K42A K42A): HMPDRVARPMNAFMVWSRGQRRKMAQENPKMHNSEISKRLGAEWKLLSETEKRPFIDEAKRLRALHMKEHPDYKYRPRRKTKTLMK
Sox2-HMG (His6 retained) S69A, sequence (P48431 other isoform, or with tags, fused parts or gaps S69A | S69A S69A): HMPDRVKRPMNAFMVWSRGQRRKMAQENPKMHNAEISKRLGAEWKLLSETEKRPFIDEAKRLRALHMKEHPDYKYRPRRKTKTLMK
Sox2-HMG (His6 retained) S83A, sequence (P48431 other isoform, or with tags, fused parts or gaps S83A | S83A S83A): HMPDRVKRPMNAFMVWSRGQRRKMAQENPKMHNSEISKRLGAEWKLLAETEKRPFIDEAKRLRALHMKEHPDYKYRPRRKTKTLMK
Sox2-HMG (His6 retained) E78A, sequence (P48431 other isoform, or with tags, fused parts or gaps E78A | E78A E78A): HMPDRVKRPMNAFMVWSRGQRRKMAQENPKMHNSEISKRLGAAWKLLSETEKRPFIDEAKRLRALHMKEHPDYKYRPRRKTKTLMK
Sox2-HMG (His6 retained) K87A, sequence (P48431 other isoform, or with tags, fused parts or gaps K87A | K87A K87A): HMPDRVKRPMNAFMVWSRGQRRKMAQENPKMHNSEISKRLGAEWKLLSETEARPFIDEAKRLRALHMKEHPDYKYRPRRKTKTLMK
Sox2-HMG (His6 retained) W51A, sequence (P48431 other isoform, or with tags, fused parts or gaps W51A | W51A W51A): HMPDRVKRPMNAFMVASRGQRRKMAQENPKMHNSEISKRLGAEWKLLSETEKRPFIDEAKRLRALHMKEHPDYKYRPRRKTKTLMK
Sox2-HMG (His6 retained) N63A, sequence (P48431 other isoform, or with tags, fused parts or gaps N63A | N63A N63A): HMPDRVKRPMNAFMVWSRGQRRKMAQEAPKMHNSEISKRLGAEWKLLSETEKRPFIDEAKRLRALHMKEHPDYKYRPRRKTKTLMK
Sox2-HMG (His6 retained) R96A, sequence (P48431 other isoform, or with tags, fused parts or gaps R96A | R96A R96A): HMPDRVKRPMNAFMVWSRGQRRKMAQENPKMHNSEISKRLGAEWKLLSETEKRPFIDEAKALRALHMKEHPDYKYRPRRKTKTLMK
Sox2-HMG (His6 retained) H67A, sequence (P48431 other isoform, or with tags, fused parts or gaps H67A | H67A H67A): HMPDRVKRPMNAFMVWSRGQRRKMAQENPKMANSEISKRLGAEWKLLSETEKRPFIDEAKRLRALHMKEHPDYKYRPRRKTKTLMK
Sox2-HMG (His6 retained) R111A, sequence (P48431 other isoform, or with tags, fused parts or gaps R111A | R111A R111A): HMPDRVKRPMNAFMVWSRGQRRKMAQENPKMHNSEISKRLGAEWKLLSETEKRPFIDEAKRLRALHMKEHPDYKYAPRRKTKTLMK
Sox2-HMG (His6 retained) R114A, sequence (P48431 other isoform, or with tags, fused parts or gaps R114A | R114A R114A): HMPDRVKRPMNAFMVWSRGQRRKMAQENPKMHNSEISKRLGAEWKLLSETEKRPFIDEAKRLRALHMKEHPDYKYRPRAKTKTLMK
Sox2-HMG (His6 retained) E62A, sequence (P48431 other isoform, or with tags, fused parts or gaps E62A | E62A E62A): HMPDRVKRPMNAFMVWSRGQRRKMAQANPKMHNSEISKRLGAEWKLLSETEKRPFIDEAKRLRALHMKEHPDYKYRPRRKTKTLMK
Sox2-HMG (His6 retained) K115A, sequence (P48431 other isoform, or with tags, fused parts or gaps K115A | K115A K115A): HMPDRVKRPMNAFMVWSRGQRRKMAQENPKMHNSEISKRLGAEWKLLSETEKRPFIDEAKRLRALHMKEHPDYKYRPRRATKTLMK
Sox2-HMG (His6 retained) R40A, sequence (P48431 other isoform, or with tags, fused parts or gaps R40A | R40A R40A): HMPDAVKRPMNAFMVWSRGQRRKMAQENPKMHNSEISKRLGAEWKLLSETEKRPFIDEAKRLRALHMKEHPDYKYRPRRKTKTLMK
Sox2-HMG (His6 retained) E84A, sequence (P48431 other isoform, or with tags, fused parts or gaps E84A | E84A E84A): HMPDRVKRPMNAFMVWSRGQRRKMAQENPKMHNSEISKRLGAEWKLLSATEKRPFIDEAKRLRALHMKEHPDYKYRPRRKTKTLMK

In the case of GGUCUUAAGGUGCGGGCGAAAGUCUGUACCUCUGGGACC, the binding signal was 0.9 ± 0.5 Kd(mutant)/Kd(WT) in [1]; 1 ± 0.6 Kd(mutant)/Kd(WT) in assay [2]; 1 ± 0.5 Kd(mutant)/Kd(WT) in assay [3]; 0.8 ± 0.4 Kd(mutant)/Kd(WT) in [4]; 3.7 ± 1.7 Kd(mutant)/Kd(WT) in assay [5]; 7.9 ± 2.7 Kd(mutant)/Kd(WT) in assay [6]. The binding signal in [7] was 0.9 ± 0.5 Kd(mutant)/Kd(WT); in [8], 1.3 ± 0.2 Kd(mutant)/Kd(WT); in assay [9], 3.6 ± 1.4 Kd(mutant)/Kd(WT); in [10], 1.2 ± 0.4 Kd(mutant)/Kd(WT); in assay [11], 4.1 ± 1.4 Kd(mutant)/Kd(WT); in [12], 50 ± 19 Kd(mutant)/Kd(WT). The binding signal is 1.6 ± 0.8 Kd(mutant)/Kd(WT) in assay [13]; 9.2 ± 2.3 Kd(mutant)/Kd(WT) in assay [14]; 1.6 ± 0.5 Kd(mutant)/Kd(WT) in [15]; 0.8 ± 0.3 Kd(mutant)/Kd(WT) in [16]; 2.7 ± 0.3 Kd(mutant)/Kd(WT) in assay [17]; 78 ± 13 Kd(mutant)/Kd(WT) in assay [18]. Further, the binding signal was 1.8 ± 0.6 Kd(mutant)/Kd(WT) in [19]; 2.2 ± 1.2 Kd(mutant)/Kd(WT) in assay [20]; 0.9 ± 0.5 Kd(mutant)/Kd(WT) in assay [21]; 3.2 ± 1.2 Kd(mutant)/Kd(WT) in assay [22]; 16 ± 2 Kd(mutant)/Kd(WT) in [23]; 0.9 ± 0.5 Kd(mutant)/Kd(WT) in [24].
